Records with an inconclusive call do not appear. Activity calls are given as the source filed them. Rule for the calls: active = hit-call score of the fitted dose curve at least 0.9, where 1 is the maximum; inconclusive = response in the unintended direction; inactive = score below 0.9.
What follows are compounds tested against Androgen Receptor/SRC-1 Co-activator, AR (gene 367) (UniProt P10275) (assay: OT_AR_ARSRC1_0480: Odyssey Thera (OT) 8-hour HEK293T Protein-Complementation Assay for Androgen Receptor/SRC-1 Co-activator (AID 2283354);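 note: hits raise the complementation signal above DMSO so AC50 marks enhancers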).
Sequence of Androgen Receptor/SRC-1 Co-activator, AR (gene 367) (P10275 whole entry, looked up, the tested form may be a part): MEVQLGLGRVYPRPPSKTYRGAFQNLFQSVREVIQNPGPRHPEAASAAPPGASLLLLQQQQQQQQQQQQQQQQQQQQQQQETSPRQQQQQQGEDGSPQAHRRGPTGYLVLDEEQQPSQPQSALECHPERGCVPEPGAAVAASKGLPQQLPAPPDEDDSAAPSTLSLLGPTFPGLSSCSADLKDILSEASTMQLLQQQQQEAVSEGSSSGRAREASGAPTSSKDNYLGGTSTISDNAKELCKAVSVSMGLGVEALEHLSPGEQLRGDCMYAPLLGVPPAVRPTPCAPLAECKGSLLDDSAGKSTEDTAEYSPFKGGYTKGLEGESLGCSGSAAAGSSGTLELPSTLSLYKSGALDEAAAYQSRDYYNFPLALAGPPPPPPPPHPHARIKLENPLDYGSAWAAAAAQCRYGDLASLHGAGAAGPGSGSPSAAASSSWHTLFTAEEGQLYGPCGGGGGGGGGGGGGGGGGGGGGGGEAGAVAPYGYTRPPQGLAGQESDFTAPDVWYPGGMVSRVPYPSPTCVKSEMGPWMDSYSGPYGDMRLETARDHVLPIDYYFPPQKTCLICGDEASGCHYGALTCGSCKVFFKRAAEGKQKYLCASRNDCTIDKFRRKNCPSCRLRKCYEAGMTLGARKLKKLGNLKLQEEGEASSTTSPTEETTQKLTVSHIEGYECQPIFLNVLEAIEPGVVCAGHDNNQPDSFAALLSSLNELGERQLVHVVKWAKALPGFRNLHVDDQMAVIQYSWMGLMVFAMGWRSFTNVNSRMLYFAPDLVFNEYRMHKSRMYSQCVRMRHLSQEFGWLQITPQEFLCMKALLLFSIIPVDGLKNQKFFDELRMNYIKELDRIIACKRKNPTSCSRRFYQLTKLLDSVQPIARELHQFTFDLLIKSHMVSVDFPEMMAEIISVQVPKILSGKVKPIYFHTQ
Procedure, shortened: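 After 8 h dosing, stably expressing HEK293T cells with split-Venus AR/SRC-1 fusions were imaged (488, 635nm). The 488nm N/C ratio per image gave the endpoint, analysed in the positive direction against DMSO.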
In the case of OCc1cccc(Oc2ccccc2)c1, the outcome is reported as “inactive”. With CC1CCC(C(C)C)C(O)C1 (centres undefined) the outcome was “inactive”. In the case of CCCCCCCCCCCCCC(=O)OCC(O)CO (centres undefined), the outcome is reported as “inactive”. BrCc1cccc(Oc2ccccc2)c1 was tested, and the outcome was “inactive”. In the case of Nc1ccc(N)c2c1C(=O)c1ccccc1C2=O, the outcome is reported as “inactive”. In the case of CCc1ccc(O)cc1, the outcome is reported as “inactive”. For C[C@H]1O[C@@H](O[C@H]2[C@@H](O)C[C@H](O[C@H]3[C@@H](O)C[C@H](O[C@H]4CC[C@@]5(C)[C@H](CC[C@@H]6[C@@H]5C[C@@H](O)[C@]5(C)[C@@H](C7=CC(=O)OC7)CC[C@]65O)C4)O[C@@H]3C)O[C@@H]2C)C[C@H](O)[C@@H]1O, the outcome was “inactive”. In the case of CCCCC1CCC(O)CC1 (centres undefined), the outcome is reported as “inactive”. In the case of CCc1cc(Cc2cc(CC)cc(C(C)(C)C)c2O)c(O)c(C(C)(C)C)c1, the AC50 is reported as 15.8 µM (active).
